PubChem BioAssay (Tox21)
Records with an inconclusive call do not appear. Active and inactive are the calls of the source. Unless noted, calls come from the whole dose curve; as a rule, active = well fitted curve in the direction sought with a large enough effect in the repeat runs; inconclusive = weak or mixed curves; inactive = no such curve, though single readings can be large; an effect the other way counts as inactive or inconclusive.

What was measured:
[1] = qHTS assay to identify small molecule agonists of the hypoxia (HIF-1) signaling pathway - cell viability counter screen (AID 1224844; calls by dose curve; note: nearly all actives have a fitted effect of over 50% in size)
Outline: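 Luminescent ATP content (CellTiter-Glo, 30 min, room temperature) served as the viability measure in HRE-bla ME-180 cells exposed to compounds for 17 hrs in low-serum medium (0.5% dialyzed FBS).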

[2] = qHTS assay to identify small molecule agonists of H2AX (AID 1224845; active = well fitted activation curve with a large enough effect in the signal ratio in the repeat runs, not every such curve was filed as active; the % refers to the signal ratio)
Outline: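 Phospho-H2AX Ser139 measured by HTRF (ex 320 nm; em 665 and 620 nm) after 24 hr antibody incubation. Compounds, 15 concentrations, 0.76% DMSO, were applied to CHO-K1 cells for 3hr at 37C before lysis.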

[3] = qHTS assay to identify small molecule agonists of the hypoxia (HIF-1) signaling pathway (AID 1224846; active = well fitted activation curve with a large enough effect in the signal ratio in the repeat runs, not every such curve was filed as active; the % refers to the signal ratio)
Outline: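 Measured by blue/green FRET after loading CCF4-AM: beta-lactamase expressed from a hypoxia response element in ME-180 cells. Test agents were delivered in DMSO and left 17 hrs; cells had been plated 5 hrs earlier in low-serum (0.5% dialyzed FBS) medium.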

[4] = qHTS assay to identify small molecule agonists of H2AX - cell viability counter screen (AID 1224847; calls by dose curve; note: top concentration of the series differs between compounds; nearly all actives have a fitted effect of over 30% in size)
Outline: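 Compounds tested at 15 concentrations were incubated 3 hr at 37C with wild-type CHO-K1 cells; cellular ATP-based luminescence (CellTiter-Glo) indicated viability.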

[5] = qHTS RealTime-Glo MT Cell Viability Assay in HEK293 cells - 32 hour (AID 1224868); note: nearly all actives have a fitted effect of over 50% in size; note: potency is the fitted concentration of half-maximal effect; for activity change, negative = cytotoxic: top concentration of the series differs between compounds
Outline: (§1)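 Cells + reagent dispensed (600 cells/well, HEK293) → 5 h at 37 C/5% CO2 → 23 nL compound in DMSO pinned → 40 h at 37 C → luminescence read at 0, 8, 16, 24, 32, 40 h.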

[6] = A CellTox Green Cytotoxicity Assay to monitor cytotoxicity in HEK293 cells - 0 hour (AID 1224869); note: nearly all actives have a fitted effect of over 50% in size
Outline: (§2)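 Each value comes from one timepoint of a single continuous run in which HEK293 cells with CellTox Green were exposed to compound for up to 40 h at 37 C, dye fluorescence rising with cell death.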

[7] = qHTS RealTime-Glo MT Cell Viability Assay in HepG2 cells - 40 hour (AID 1224870); note: nearly all actives have a fitted effect of over 50% in size; note: potency is the fitted concentration of half-maximal effect
Outline: (§3)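 Real-time viability: cells seeded at 600 per well together with NanoLuc and cell-permeant prosubstrate, compounds added after 5 h incubation. Luminescence tracked at 0, 8, 16, 24, 32 and 40 h of exposure.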

[8] = A CellTox Green Cytotoxicity Assay to monitor cytotoxicity in HEK293 cells - 40 hour (AID 1224871); note: nearly all actives have a fitted effect of over 45% in size; note: potency is the fitted concentration of half-maximal effect
Outline: as §2

[9] = qHTS RealTime-Glo MT Cell Viability Assay in HEK293 cells - 16 hour (AID 1224872); note: nearly all actives have a fitted effect of over 50% in size; note: potency is the fitted concentration of half-maximal effect; for activity change, negative = cytotoxicity: top concentration of the series differs between compounds
Outline: as §1

[10] = qHTS RealTime-Glo MT Cell Viability Assay in HEK293 cells - 40 hour (AID 1224874); details: RealTime-Glo luminescence; max response: active compounds read low; note: nearly all actives have a fitted effect of over 50% in size; note: potency is the fitted concentration of half-maximal effect
Outline: (§4)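 qHTS format; HEK293 cells with NanoLuc/prosubstrate reagent, 37 C/5% CO2 for 5 h pre-dosing; compounds 23 nL in DMSO; luminescence at each time point reflects viable cells.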

[11] = A CellTox Green Cytotoxicity Assay to monitor cytotoxicity in HEK293 cells - 24 hour (AID 1224875); note: series mostly up to about 77 µM; nearly all actives have a fitted effect of over 45% in size
Outline: as §2

[12] = A CellTox Green Cytotoxicity Assay to monitor cytotoxicity in HepG2 cells - 16 hour (AID 1224876); note: nearly all actives have a fitted effect of over 45% in size
Outline: (§5)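 Continuous culture of HepG2 cells with a membrane-impermeant DNA dye; rising fluorescence marks dead cells. Compound exposure lasted up to 40 h at 37 C, with reads every 8 h from 0 h.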

[13] = A CellTox Green Cytotoxicity Assay to monitor cytotoxicity in HepG2 cells - 24 hour (AID 1224878); note: nearly all actives have a fitted effect of over 45% in size
Outline: as §5

[14] = A CellTox Green Cytotoxicity Assay to monitor cytotoxicity in HepG2 cells - 40 hour (AID 1224879); note: nearly all actives have a fitted effect of over 40% in size
Outline: as §5

[15] = qHTS RealTime-Glo MT Cell Viability Assay in HEK293 cells - 0 hour (AID 1224880)
Outline: as §4

[16] = qHTS RealTime-Glo MT Cell Viability Assay in HepG2 cells - 24 hour (AID 1224867); note: nearly all actives have a fitted effect of over 50% in size
Outline: (§6)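 Real-time, nonlytic viability: 600 HepG2 cells/well mixed with NanoLuc enzyme plus prosubstrate; 5 h settle, compound (DMSO) added by pintool; luminescence monitored over 40 h at 37 C.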

[17] = qHTS RealTime-Glo MT Cell Viability Assay in HepG2 cells - 8 hour (AID 1224873); note: nearly all actives have a fitted effect of over 55% in size
Outline: as §3

[18] = qHTS RealTime-Glo MT Cell Viability Assay in HepG2 cells - 32 hour (AID 1224877); note: nearly all actives have a fitted effect of over 55% in size
Outline: as §6

[19] = qHTS assay to identify small molecule antagonists of the estrogen related receptor (ERR) signaling pathway from Tox21 library (AID 1224848); note: nearly all actives have a fitted effect of over 50% in size; note: potency is the fitted concentration of half-maximal effect
Outline: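 Reading was by luminescence 30 min after ONE-Glo addition. Before that, ERR cells at 2,000 per well had rested 6 h at 37 C/5% CO2 and then received pin-tooled compounds in DMSO for 18 h at 37 C.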

[20] = qHTS assay to identify small molecule agonists of the estrogen related receptor (ERR) signaling pathway from Tox21 library (AID 1224849; calls by dose curve; note: nearly all actives have a fitted effect of over 15% in size)
Outline: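 We plated ERR reporter cells, waited 6 h, added compounds in DMSO by pin tool and incubated them 18 h at 37 C. ONE-Glo was then added and luminescence read after 30 min.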
% is set by controls: 0 for no effect and ±100 for the full control effect.

CCCn1cc[n+](C)c1C
inactive: Potency [1] | Potency [2] | outcome [3] | outcome [4] | Potency [5] | outcome [6] | Potency [8] | Potency [9] | max response [10] 0.77% | outcome [11] | outcome [12] | outcome [13] | Potency [14] | Potency [15]
active: Potency [7] 45 µM

CC(C)CCCO
inactive: Potency [1] | outcome [3] | outcome [4] | outcome [16] | Potency [5] | outcome [6] | Potency [8] | Potency [9] | outcome [17] | max response [10] 9.91% | outcome [11] | outcome [13] | Potency [14] | Potency [15]

CCOc1ccc2nc(S(N)(=O)=O)sc2c1
inactive: Potency [1] | outcome [3] | outcome [4] | Potency [5] | outcome [6] | Potency [7] | Potency [8] | Potency [9] | outcome [17] | max response [10] 6.72% | outcome [11] | outcome [12] | Potency [18] | outcome [13] | Potency [15]

CCN(Cc1ccccc1)c1ccccc1
active: Potency [19] 30.3 µM | Potency [5] 19.3 µM | Potency [8] 43.1 µM | Potency [9] 19.3 µM | Potency [10] 21.6 µM
inactive: outcome [3] | outcome [4] | outcome [20] | outcome [16] | outcome [6] | outcome [11] | outcome [12] | Potency [18] | outcome [13] | Potency [14] | Potency [15]

Cc1ccc(-c2ncc(Cl)cc2-c2ccc(S(C)(=O)=O)cc2)cn1
inactive: Potency [1] | outcome [3] | outcome [4] | outcome [16] | Potency [5] | outcome [6] | Potency [7] | Potency [8] | Potency [9] | outcome [17] | max response [10] -19.4% | outcome [11] | outcome [12] | Potency [18] | outcome [13] | Potency [15]

C=C(C)C(=O)OCCOCCOCCOCCOC(=O)C(=C)C
inactive: Potency [1] | outcome [3] | outcome [4] | outcome [16] | outcome [6] | Potency [7] | Potency [8] | Potency [9] | outcome [17] | outcome [11] | Potency [18] | outcome [13] | Potency [15]

NC(N)=NCCN1CCCCCCC1
inactive: activity change, negative = cytotoxicity [1] -1.67% [at 0.29 µM] | activity change, negative = cytotoxicity [4] 0.639% [at 0.582 µM] | activity, negative = inhibition [19] 12.8% [at 0.349 µM] | activity change, positive = activation [20] 7.2% [at 0.349 µM] | activity change, negative = cytotoxicity [16] 0.287% [at 0.29 µM] | activity change, negative = cytotoxic [5] -3.18% [at 0.29 µM] | cytotoxicity [6] 4.87% [at 0.29 µM] | activity change, negative = cytotoxic [7] 0.511% [at 0.29 µM] | cytotoxicity increase [8] 1.15% [at 0.29 µM] | activity change, negative = cytotoxicity [9] -1.96% [at 0.29 µM] | viability change, negative = cytotoxic [17] 0.369% [at 0.29 µM] | max response [10] -2.62% | activity change [11] 3.96% [at 0.29 µM] | cytotoxicity increase [12] -11.2% [at 0.29 µM] | activity change, negative = cytotoxic [18] 0.55% [at 0.29 µM] | cytotoxicity [13] -13.4% [at 0.29 µM] | cytotoxicity increase [14] -13% [at 0.29 µM] | activity change, negative = cytotoxicity [15] -7.81% [at 0.29 µM]

CC(C)C1CCC(O)CC1 (stereo unspecified)
inactive: Potency [1] | outcome [3] | outcome [4] | outcome [16] | Potency [5] | outcome [6] | Potency [8] | outcome [17] | max response [10] 7.59% | outcome [11] | outcome [12] | outcome [13] | Potency [14] | Potency [15]
